PREPL inh – inhibitors of human prolyl oligopeptidase-like enzyme PREPL. inhibition, % at 5.96 µM. recombinant PREPL, fluorescence polarization activity-based probe. AID 2751. Q4J6C6. actives 0.68% (n = 320,000); in the data active = inhibition above about 43%;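 also: 0% = enzyme with DMSO and 100% = wells lacking enzyme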
Target sequence (Q4J6C6 whole entry, looked up): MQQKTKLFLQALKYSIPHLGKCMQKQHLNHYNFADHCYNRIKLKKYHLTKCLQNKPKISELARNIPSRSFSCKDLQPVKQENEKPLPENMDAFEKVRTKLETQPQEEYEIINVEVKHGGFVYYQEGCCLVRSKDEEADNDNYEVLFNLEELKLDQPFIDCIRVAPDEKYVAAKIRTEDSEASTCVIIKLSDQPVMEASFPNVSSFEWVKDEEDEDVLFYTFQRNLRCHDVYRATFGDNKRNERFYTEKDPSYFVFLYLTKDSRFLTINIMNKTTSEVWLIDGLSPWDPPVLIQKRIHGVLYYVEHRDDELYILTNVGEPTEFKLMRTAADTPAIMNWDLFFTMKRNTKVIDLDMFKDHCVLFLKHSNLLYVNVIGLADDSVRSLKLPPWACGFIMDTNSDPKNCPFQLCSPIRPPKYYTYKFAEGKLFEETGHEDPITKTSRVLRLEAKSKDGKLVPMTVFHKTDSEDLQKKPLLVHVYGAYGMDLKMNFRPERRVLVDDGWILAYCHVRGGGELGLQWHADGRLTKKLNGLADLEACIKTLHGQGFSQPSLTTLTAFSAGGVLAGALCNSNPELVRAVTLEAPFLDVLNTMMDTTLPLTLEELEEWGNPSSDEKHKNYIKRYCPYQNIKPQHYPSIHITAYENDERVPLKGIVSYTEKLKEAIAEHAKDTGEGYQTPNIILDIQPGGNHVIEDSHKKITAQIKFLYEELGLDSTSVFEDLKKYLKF
ANO1 activ – activates or potentiates the mouse TMEM16A chloride channel. Q8BHY3. AID 623877. B-score at 10 µM. actives 0.3% (n = 340,000). HEK293 TMEM16A/YFP-H148Q/I152L, iodide quench fluorescence; stronger effect = lower value;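 active = fluorescence-ratio B-score plate-corrected deviation score at least 3 library SD below zero, with starting fluorescence score within 5 deviations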;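 also: channel opened by trigger with iodide after compound preincubation; score built on the fluorescence ratio of max minus min over baseline; more negative score means more quench and so TMEM16A activation or potentiation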
DNA FID counter – counter-screen for HCV NS3 helicase inhibitors: DNA intercalator displacement; DNA fluorescent intercalator displacement, fluorescence; actives 0.17% (n = 290,000); inhibition, % at 7.9 µM; in the data active = inhibition above about 37%;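 also: 0% = vehicle and 100% = reference compound; higher means more ethidium bromide displaced from hairpin DNA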
PP5 primary – blocks human protein phosphatase 5 activity; P53041; inhibition, % at 6.7 µM; purified PP5c, OMFP substrate fluorescence; actives 0.18% (n = 320,000);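 active = inhibition above the campaign's mean inhibition across all tested compounds plus 3 SD, cut at about 9.5% in these data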;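 also: 0% = DMSO only and 100% = 100 µM cantharidin control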
TMEM16A inh – blocks the mouse calcium-activated chloride channel TMEM16A; Q8BHY3; actives 1.2% (n = 310,000); AID 588511; normalized B-score (activity score, 25-100; higher = stronger inhibition) at 10 µM; HEK293 TMEM16A/YFP iodide influx fluorescence, ionomycin;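 active = ratio plate-corrected score three or more library SD toward inhibition, starting fluorescence score within five deviations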;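 also: score derived from kinetic fluorescence span divided by baseline fluorescence per well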
PP1 counter – PP1-alpha (human) inhibition in PP5 counter-screen | P62136 | purified PP1alpha, OMFP fluorescence | inhibition, % at 6.7 µM | actives 0.9% (n = 320,000);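 active = inhibition above the mean inhibition of all tested compounds plus 3 SD, computed separately for each screening campaign, cut at about 15% in these data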
PP1 confirm – confirmation of human PP1 phosphatase inhibitors; shares compounds with PP1 counter; purified PP1alpha, OMFP substrate fluorescence; inhibition, % at 6.7 µM; actives 52% (n = 1,900);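 active = mean PP1 inhibition above a set limit taken from the earlier primary screen, cut at about 15% in these data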
PP5 counter – PP5 phosphatase inhibition, counter-screen for PP1 inhibitors. shares compounds with PP1 counter. purified PP5c, OMFP fluorescence. inhibition, % at 6.7 µM. actives 4% (n = 1,900);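 active = mean PP5 inhibition over triplicate wells above about 9.5% taken from the earlier PP1 screen, limit read from the data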
Starred values were filed as active, the others as inactive; i = inactive; . = no result given; ! = not confirmed by another sample. An excerpt weighted towards active compounds, which were near 2.7% of everything screened.

SMILES	PREPL inh	ANO1 activ	DNA FID counter	PP5 primary	TMEM16A inh	PP1 counter	PP1 confirm	PP5 counter
Cc1ccc(C(=O)N2CCN(c3ncnc4c(C)csc34)CC2)cc1	-11	i	-28	2	i	6	.	.
COc1cc(C2c3c(c(C)c(C)oc3=O)Oc3c(C)c(C)oc(=O)c32)ccc1OS(=O)(=O)c1ccc(C)cc1	-10	i	.	-1	.	21*	26*	-3
Cn1c(=O)c(C(=O)NNC(=O)c2ccccc2Br)c(O)c2ccccc21	15	i	-19	1	i	20*	15	-3
O=C(/C=C/c1cccs1)NC(=S)NNC(=O)Cc1cccs1	5	i	-11	1	i	25*	24*	-7
Cc1onc(-c2ccccc2)c1C(=O)NNC(=S)NC(=O)/C=C/c1cccs1	23	i	-3	1	i	19*	9	0
CCCCCCSc1cc(-c2nc3cc(C)ccn3c2NCCCC)ccc1OC	13	i	.	5	i	26*	7	-2
COc1ccccc1NC(=O)COc1ccc(/C=N/NC(=O)CSCc2cc(C)cc(C)c2)cc1	-16	i	4	3	i	2	.	.
O=c1[nH]c(C2CCN(S(=O)(=O)c3ccc(C(F)(F)F)cc3)CC2)nc2c1nnn2Cc1ccc(F)cc1	0	i	-32	6	i	19*	5	5
Cc1cc(C)nc(SCC(=O)c2ccc(F)c(C)c2)n1	16	i	-18	0	i	43*	-3	-4
Cc1cccc2nc(-c3ccco3)c(Nc3ccccc3)n12	-28	i	-8	-2	i	3	.	.
Cc1ccc(Nc2cc(C)nn2-c2nc(C)cc(=O)[nH]2)cc1	23	i	-32	3	i	26*	20*	1
COc1ccc(Nc2cc(C)nc(NCc3ccccc3)n2)cc1	15	i	24	5	i	10	.	.
O=C(Nc1nnc(-c2ccc3c(c2)CCCC3)o1)c1ccc(Cl)cc1Cl	1	i	-16	1	i	32*	26*	-4
CN1CCN(C(c2ccc(Cl)cc2)c2cc(Cl)c3cccnc3c2O)CC1 (stereo not drawn)	9	i	-11	2	i	22*	-3	1
O=C(Nc1nn[nH]n1)c1cccc(Oc2ccccc2)c1	2	i	1	1	i	26*	8	-3
Cc1[nH][nH]c(=O)c1/C=N/N1CCOCC1	-9	i	0	5	i	-4	.	.
COc1ccc(C(=O)Nc2ccc(N3CCOCC3)cc2)cc1S(=O)(=O)N1CCOCC1	.	i	.	.	.	.	.	.
COc1ccc(-c2cc(C3CCN(c4cc(Cl)nc(N)n4)CC3)[nH]n2)cc1	-9	i	-32	2	i	1	.	.
Oc1ccccc1C1Nc2cccc3cccc(c23)N1	30	i	5	2	i	3	.	.
CC(=O)Nc1c(Cl)cc2c(c1Cl)C(=O)c1ccccc1-2	.	i	.	.	.	.	.	.
Cc1csc(NC(=O)C(C)Oc2ccc(Cl)cc2C)n1 (stereo not drawn)	-8	i	.	4	.	1	.	.
CCN(CC)CCOc1ccc(/C(=C(/Cl)c2ccccc2)c2ccccc2)cc1	8	i	18	4	i	19*!	-9	1
CSC(C1CCCC1)n1nnc2ccccc21 (stereo not drawn)	6	i	.	2	i	3	.	.
CCc1ccc(-c2nc(SCC(=O)NC3CC3)n[nH]2)cc1	0	i	.	-1	i	-1	.	.
COc1ccc(S(=O)(=O)N2CCc3ccccc32)cc1C(=O)Nc1ccc(C(N)=O)cc1	2	i	.	0	i	2	.	.
